In PubChem BioAssay one finds outcome data, which are given here for 24 molecules.

SMILES strings stand for the structures. Potency and affinity values are given separately. Records with an inconclusive call do not appear. Where a call stands in place of a potency, no number is given. The source made the active and inactive calls. The rule behind the calls is not given here.

This test is described as follows: non-specific cell cytotoxicity, dose response, cytotoxicity control for PAX8 inhibitor project, plate reader, dry powder samples (AID 743021). As to conditions: cell line, non-specific cytotoxicity counter-screen; series mostly up to 35 µM. (In general: Counterscreens check selectivity or assay interference.)
Consider `CCCCCCN(C(=O)CCCN1C(=O)NC(c2ccc(-c3ccccc3)cc2)C(C(=O)OCc2ccccc2)=C1C)C(C)C(=O)NCCCC` (centres undefined), for which the outcome was inactive.
Regarding `CSc1ccc(COC(=O)c2cc([N+](=O)[O-])ccc2N2CCOCC2)cc1`, the molecule was classed as inactive.
`Cn1nnnc1Sc1ncnc2scc(-c3ccc([N+](=O)[O-])cc3)c12`: the call was inactive.
Consider `COc1ccc(S(=O)(=O)N(C)C[C@H]2Oc3ccc(NC(=O)Nc4ccc(C(F)(F)F)cc4)cc3C(=O)N([C@H](C)CO)C[C@@H]2C)cc1`, for which the call was inactive.
`O=C(NC(Nc1nc2ccc([N+](=O)[O-])cc2s1)(C(F)(F)F)C(F)(F)F)c1cccnc1`: the molecule was called inactive.
Consider `O=C(N/N=C/c1c[nH]c2ccccc12)c1[nH]c2ccc(Br)cc2c1-c1ccccc1`, for which the outcome was inactive.
Take `CC(C)=CCNc1ncnc2c1c(C#N)cn2C1OC(CO)C(O)C1O` (centres undefined): the outcome was inactive.
`C=CC[C@@H](CC(=O)N[C@H](CO)Cc1ccccc1)C(=O)N[C@H](COC(=O)[C@@H](CC=C)Cc1ccc(F)cc1)Cc1c[nH]c2ccccc12`: the molecule was classed as inactive.
`Cc1ccc(C(=O)c2cc([N+](=O)[O-])ccc2N2CCCCC2)c(C)c1`: the outcome was inactive.
For the molecule `CCCOc1ccc2[nH]c(C(=O)N/N=C/c3cc(OC)c(OC)c(OC)c3)cc2c1`, the result was inactive.
In the case of `Cc1cc(C)c(C(=O)/C=C/c2cccc3ccccc23)c(=O)[nH]1`, the molecule was called inactive.
On to `COc1ccc(C(=O)CN2C(=O)c3ccccc3S2(=O)=O)cc1`, for which the outcome was inactive.
In the case of `C[n+]1c2n(c3ccccc31)N=C(c1cc(C(C)(C)C)c(O)c(C(C)(C)C)c1)CS2`, the call was inactive.
Take `COc1cc(C(=O)NCC(c2cccs2)N2CCOCC2)ccc1OCc1ccc(Cl)cc1` (centres undefined): the outcome was inactive.
Turning to `CCN(CC)c1ccc2c(cc1=O)[C@@H](NC)CCc1cc(OC)c(OC)c(OC)c1-2`, the result was inactive.
On to `Cn1nnnc1Sc1ncnc2scc(-c3ccccc3Cl)c12`, for which the result was inactive.
With `CC1=CC(=O)C(C(C)C)=C/C1=N/OS(=O)(=O)c1ccccc1`, the call was inactive.
As for `Cc1ccc(S(=O)(=O)NCc2ccc(C(=O)N3CCN(c4ccc([N+](=O)[O-])cc4)CC3)cc2)cc1`, the molecule was called inactive.
As to `CCN(CC)S(=O)(=O)c1cc(OC)ccc1N=Nc1ccc(O)c2ncccc12`, the molecule was classed as inactive.
Consider `COCCN(CC(=O)NC1CCCCC1)C(=O)/C=C/C(=O)c1ccc(OC)cc1O`, for which the result was inactive.
The value for `CCSc1nsc(NC(=O)Nc2cccc(F)c2)n1` was “inactive”; that for `O=C(Cn1ncc(Cl)c(Cl)c1=O)Nc1ccc2c(c1)OCO2` was “inactive”; that for `N#Cc1nc(NCC(F)F)nc(Nc2cc(F)cc(F)c2)n1` was “inactive”.
As for `O=C(c1ccco1)N1N=C(c2ccc(Br)cc2)CC1(O)C(F)(F)F` (centres undefined), the result was inactive.
